Data taken from ChEMBL document CHEMBL4513216, “Probing the Open Global Health Chemical Diversity Library for Multistage-Active Starting Points for Next-Generation Antimalarials” (ACS Infect Dis, 2020).
Among all 69,000 compounds or so, about 8,600 (12%) showed an effect of 50% or more. The sample as a whole holds a higher share of strong results than the screen did.

tested on: Plasmodium berghei; assay: Screen against P. berghei liver stage (PbLuc), transformed with Luciferase, at 10uM; assay type: functional, HepG2; details: tested at 10 uM

Which INHIBITION does the source give for `CC(C)(C)NC(=O)CNc1ncccn1` here?
Its INHIBITION is -1.85%.

For `O=C(COc1ccc2c(c1)CCC2)NCc1ccco1`, which INHIBITION is on record?
Its INHIBITION is 33.2%.

How did the INHIBITION turn out when `c1cnnc(N2CCCC2CNCc2nc(-c3cccs3)no2)c1` (configuration not stated) was run?
Its INHIBITION is 31.9%.

`O=C(Cc1ccccc1Cl)Nc1ccn(CCN2CCOCC2)n1` was tested. Which INHIBITION did it give?
The INHIBITION was 45.8%.

Which INHIBITION does the source give for `O=C(CN(CC1CCC1)CC(F)(F)F)N1CCOCC1` here?
Its INHIBITION is 22.6%.

Which INHIBITION does the source give for `Cc1nnc(NCCC(=O)NCc2ccccc2)c(C#N)c1C` here?
Its INHIBITION is 12.3%.

For `CNCC[C@H]1CC(C)(C)Oc2ccc(C)cc21`, which INHIBITION is on record?
The INHIBITION was 53%.

For `COc1cccc(CN(C)C(=O)CN2CC(n3nc(C)cc3C)C2)c1`, which INHIBITION is on record?
Its INHIBITION is 53.7%.

For `Cc1ccc(C(=O)N2CCC3(CC2)NC(=O)CC3c2ccccc2)cn1` (configuration not stated), which INHIBITION is on record?
Its INHIBITION is -16.2%.

How did the INHIBITION turn out when `COc1ccc(CCNC(=O)C2CCC(Cn3cnnn3)CC2)cc1` (configuration not stated) was run?
The INHIBITION was 22.9%.

`CC(C)=CCN1CCN(Cc2cc(C)n[nH]2)CC1CCO` (configuration not stated) was tested. Which INHIBITION did it give?
Its INHIBITION is 26.6%.

For `CN(Cc1ccncc1)C1CC2(CCN(c3ncc(F)cn3)CC2)C1`, which INHIBITION is on record?
The INHIBITION was 55.5%.

For `Cc1ncsc1CNc1cccc(OCCN2CCCC2)c1`, which INHIBITION is on record?
The INHIBITION was 48.5%.

How did the INHIBITION turn out when `Cn1cc(CN2CCCC23CCN(C(=O)c2cccs2)CC3)cn1` was run?
Its INHIBITION is 28.4%.

`CC(=O)Nc1ccc(CC(=O)N2CC(S(=O)(=O)C3CCCCC3)C2)cc1` was tested. Which INHIBITION did it give?
The INHIBITION was 13.1%.

With `COc1ccc2c(C)c(C(=O)NCCCc3csc(N)n3)oc2c1` as the compound, how does the INHIBITION read?
Its INHIBITION is 43.6%.

Which INHIBITION does the source give for `Cc1cc(Nc2ncccn2)nc(C2CCCN(CCO)C2)n1` (configuration not stated) here?
Its INHIBITION is -3.94%.

`CC(C)CN(CC(O)c1ccccc1)C(=O)NC(C)C` (configuration not stated) was tested. Which INHIBITION did it give?
The INHIBITION was 40.9%.

Which INHIBITION does the source give for `O=C1CC2(CCN(CCCF)CC2)CN1Cc1cc(F)cc(F)c1` here?
Its INHIBITION is 75.7%.

With `CN(C)S(=O)(=O)c1ccc(=O)n(CC2CCCCO2)c1` (configuration not stated) as the compound, how does the INHIBITION read?
Its INHIBITION is 4.52%.

With `c1cnc(NCc2cncc3c2CCN(Cc2cccs2)C3)nc1` as the compound, how does the INHIBITION read?
Its INHIBITION is -38.7%.

Which INHIBITION does the source give for `Cc1[nH]c2cc(C3CCCCN3C(=O)C3CC3)nn2c(=O)c1C` (configuration not stated) here?
The INHIBITION was -3.02%.

How did the INHIBITION turn out when `CCN1CC(C(=O)N2CCc3cc(C(=O)N(C)C)n(C)c3C2)CCC1=O` (configuration not stated) was run?
The INHIBITION was 51.7%.

`CCn1nc(C)c(CCNC(=O)C2CCCN(C(N)=O)C2)c1C` (configuration not stated) was tested. Which INHIBITION did it give?
Its INHIBITION is -8.11%.

`Cc1ccccc1N1CC(C)N(C(=O)CCn2cccn2)CC1=O` (configuration not stated) was tested. Which INHIBITION did it give?
The INHIBITION was 64.5%.

For `Cc1nn(C)c(C)c1S(=O)(=O)N1C[C@@H]2C[C@@H](C)O[C@@H]2C1`, which INHIBITION is on record?
Its INHIBITION is 8.74%.

`CN1CCN(C[C@@H]2CN(C3Cc4ccccc4C3)C[C@@H]2CO)CC1` was tested. Which INHIBITION did it give?
Its INHIBITION is 8.51%.

`CCC(C)NC(=O)c1nnn(-c2cccc3c2CCN(C)C3)c1C` (configuration not stated) was tested. Which INHIBITION did it give?
The INHIBITION was 51.7%.

With `C=Cc1ccc(C(=O)N2CCCC(Nc3ccc(F)cc3)C2)cc1` (configuration not stated) as the compound, how does the INHIBITION read?
Its INHIBITION is 36.8%.

For `CC(C)N(C)Cc1cncc2c1CCN(C(=O)c1ccc[nH]1)C2`, which INHIBITION is on record?
The INHIBITION was 29%.

With `CCOC1(C)C(=O)c2ccccc2N1Nc1ccccc1C(=O)CC` (configuration not stated) as the compound, how does the INHIBITION read?
The INHIBITION was 67.3%.

Which INHIBITION does the source give for `Cc1cnc(C)c(-c2cc(O)c3c(c2)CN(c2nccs2)CCO3)n1` here?
Its INHIBITION is 28.5%.

`CCc1nnc(CNC(=O)CCC2CCCN(C)C2)s1` (configuration not stated) was tested. Which INHIBITION did it give?
The INHIBITION was -57.5%.

How did the INHIBITION turn out when `CC1=Nc2c(c(=O)[nH]n2C2CCCCC2)C(c2ccc(C(=O)O)cc2)S1` (configuration not stated) was run?
The INHIBITION was 36.55%.

For `CCc1nc(CN(C(C)=O)C2CCN(Cc3csc(C)n3)C2)no1` (configuration not stated), which INHIBITION is on record?
Its INHIBITION is -13.5%.

With `CCn1ccnc1CN1CCN(CCOc2ccc(C#N)cc2)CC1` as the compound, how does the INHIBITION read?
Its INHIBITION is 52.3%.

Which INHIBITION does the source give for `O=C(NCc1cccs1)c1nc2c(o1)CN(CC1CC1)C2` here?
Its INHIBITION is -31.4%.
